Test results taken from PubChem BioAssay (Tox21).
Results filed as inconclusive are left out. Calls of active or inactive are those of the source. Unless noted, the call rests on the fitted dose curve; in most records, active means well fitted curve in the direction sought with a large enough effect in the repeat runs; inconclusive means weak or mixed curves; inactive means no such curve, though single readings can be large; an effect the other way counts as inactive or inconclusive.

What was measured:
[1] = molecular target: Retinoic acid receptor RXR-alpha (Homo sapiens) (UniProt P19793); experiment: qHTS assay to identify small molecule agonists of the RXR signaling pathway (AID 1159527; calls by dose curve; further: nearly all actives have a fitted effect of over 35% in size)
Procedure, shortened: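 Beta-lactamase reporter assay, agonist format. Engineered HEK 293T line, charcoal-stripped FBS at 2%, overnight (16 hr) exposure, fluorescence at 460 and 530 nm after 405 nm excitation.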

[2] = qHTS assay to identify small molecule agonists of the RXR signaling pathway - cell viability counter screen (AID 1159529);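 further: HEK 293T cells carrying an RXR-alpha UAS beta-lactamase reporter; series mostly up to about 77 µM; nearly all actives have a fitted effect of over 50% in size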
Procedure, shortened: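 Same-well viability check after the LiveBLAzer FRET read: CellTiter-Glo added, luminescence measured after 30 min at room temperature. Reporter HEK 293T cells had been treated with compounds for 16 hr following a 5 hr preincubation.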

[3] = qHTS assay to identify small molecule antagonists of the retinoid acid receptor (RAR) signaling pathway - cell viability counter screen (AID 1159551); further: nearly all actives have a fitted effect of over 35% in size
Procedure, shortened: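 Seed C3RL4 cells; next day add compound, then retinol to 1 uM final; incubate 6 h at 37 C; add CellTiter-Glo; read luminescence after 30 min at RT.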

[4] = qHTS assay to identify small molecule antagonists of the retinoic acid receptor (RAR) signaling pathway (AID 1159552; further: nearly all actives have a fitted effect of over 50% in size)
Procedure, shortened: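 Readout: luciferase luminescence, 30 min post-reagent at RT. Setup: C3RL4 RARE reporter cells, compounds plus retinol 1 uM final, 6 hr incubation at 37 C and 5% CO2.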

[5] = qHTS assay to identify small molecule agonists of the retinoic acid receptor (RAR) signaling pathway (AID 1159553)
Procedure, shortened: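 Activation of retinol signaling was monitored via a RARE luciferase reporter in C3RL4 cells. After 6 hr compound treatment at 37 C, detection reagent was added for 30 min at room temperature before luminescence reading.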
On the % scale 0 is the no-effect control and ±100 the full control effect.

Retinoic acid receptor RXR-alpha (Homo sapiens), sequence (P19793 whole entry, looked up): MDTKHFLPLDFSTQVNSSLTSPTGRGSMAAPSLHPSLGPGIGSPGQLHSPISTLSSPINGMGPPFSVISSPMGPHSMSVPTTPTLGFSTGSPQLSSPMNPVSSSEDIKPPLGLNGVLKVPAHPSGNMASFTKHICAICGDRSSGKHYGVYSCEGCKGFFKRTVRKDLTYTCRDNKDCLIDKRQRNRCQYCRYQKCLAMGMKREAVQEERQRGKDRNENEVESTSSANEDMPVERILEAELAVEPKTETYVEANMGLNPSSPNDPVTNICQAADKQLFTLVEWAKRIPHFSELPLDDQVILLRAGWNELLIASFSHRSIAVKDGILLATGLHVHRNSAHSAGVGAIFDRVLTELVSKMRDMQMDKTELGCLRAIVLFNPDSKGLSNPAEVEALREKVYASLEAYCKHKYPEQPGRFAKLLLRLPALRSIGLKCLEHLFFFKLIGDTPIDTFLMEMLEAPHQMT

CON(C)C(=O)Nc1ccc(Br)cc1
inactive: Potency [1] | Potency [2] | Potency [3] | Potency [4]

C/C(=N\NC(=O)Nc1cc(F)cc(F)c1)c1ncccc1C(=O)O
inactive: Potency [1] | Potency [2] | Potency [3]

Brc1c(Br)c(Br)c(Br)c(Br)c1Br
inactive: activation [1] 13.1% [at 6.98 µM] | activity change, negative = cytotoxicity [2] 7.53% [at 6.97 µM] | activity change, negative = cytotoxicity [3] -4.22% [at 8.39 µM] | activity, negative = inhibition [4] -18.1% [at 8.39 µM] | activation [5] -2.33% [at 8.36 µM]

CC(Cc1ccccc1)NCCn1cnc2c1c(=O)n(C)c(=O)n2C (configuration not stated)
inactive: Potency [1] | Potency [2] | Potency [3]

CCOC1Oc2ccc(OS(C)(=O)=O)cc2C1(C)C (configuration not stated)
inactive: Potency [1] | Potency [2] | Potency [3]

COP(=O)(OC)O/C(C)=C/C(=O)N(C)C
inactive: Potency [1] | Potency [2] | Potency [3] | Potency [4]

c1cncc([C@@H]2CCCCN2)c1
inactive: Potency [1] | Potency [2] | Potency [3]

CN(C)CCN(C)C
inactive: Potency [1] | Potency [2] | Potency [3] | Potency [4] | Potency [5]

CCC(=O)OC1(c2ccccc2)CCN(C)CC1
inactive: Potency [1] | Potency [2] | Potency [3] | Potency [4] | Potency [5]

Clc1nc(Cl)nc(Nc2ccccc2Cl)n1
inactive: Potency [1] | Potency [2] | Potency [3] | Potency [4] | Potency [5]

CCOC(=O)C(SP(=S)(OC)OC)c1ccccc1 (configuration not stated)
inactive: Potency [1] | Potency [2] | Potency [3]

CCN[C@H](C)Cc1cccc(C(F)(F)F)c1
inactive: Potency [1] | Potency [2] | Potency [3] | Potency [4]

Cn1c(N)nc2c3cccnc3ccc21
inactive: Potency [1] | Potency [2] | Potency [3]

CCC(=O)c1ccc(Cl)cc1
inactive: Potency [1] | Potency [2] | Potency [3] | Potency [4] | Potency [5]

Oc1ccc(Cc2ccc(O)cc2)cc1
inactive: Potency [1] | Potency [2] | Potency [3] | Potency [4]

COP(=O)(O)OC
inactive: Potency [1] | Potency [2] | Potency [3] | Potency [4] | Potency [5]

CCCC(C)(COC(N)=O)COC(N)=O
inactive: Potency [1] | Potency [2] | Potency [3] | Potency [4]

ClCCCCl
inactive: Potency [1] | Potency [2] | Potency [3] | Potency [4]

CC#Cc1cc(C)nc(Nc2ccccc2)n1
inactive: Potency [1] | Potency [2] | Potency [3] | Potency [4]

CC(O)CCl (configuration not stated)
inactive: Potency [1] | Potency [2] | Potency [3] | Potency [4] | Potency [5]

CC(C)C(C)(N)C#N (configuration not stated)
inactive: Potency [1] | Potency [2] | Potency [3] | Potency [4] | Potency [5]

CN1COCN(Cc2cnc(Cl)s2)/C1=N\[N+](=O)[O-]
inactive: Potency [1] | Potency [2] | Potency [3] | Potency [4] | Potency [5]

Nc1c(Cl)c(F)nc(OCC(=O)O)c1Cl
inactive: Potency [1] | Potency [2] | Potency [3] | Potency [4] | Potency [5]

CC(C)(O)C(Cl)(Cl)Cl
inactive: Potency [1] | Potency [2] | Potency [3] | Potency [4] | Potency [5]

COc1ccc2c(C(=O)c3ccc(Cl)cc3)c(C)n(CC(=O)O)c2c1
inactive: Potency [1] | Potency [2] | Potency [3] | Potency [4] | Potency [5]

CC[C@H](O)C(C[C@H](C)N(C)C)(c1ccccc1)c1ccccc1
inactive: Potency [1] | Potency [2] | Potency [3] | Potency [4]

CCCCCCCC(=O)Cl
inactive: Potency [1] | Potency [2] | Potency [3] | Potency [4] | Potency [5]

O=P(O)(O)CN(CP(=O)(O)O)CP(=O)(O)O
inactive: Potency [1] | Potency [2] | Potency [3] | Potency [4] | Potency [5]

CCOC(=O)COc1ccc(Cl)cc1Cl
inactive: Potency [1] | Potency [2] | Potency [3] | Potency [4]

O=C1CC(=O)NC(=O)N1
inactive: Potency [1] | Potency [2] | Potency [3] | Potency [4] | Potency [5]

CCN(CCO)CCO
inactive: Potency [1] | Potency [2] | Potency [3] | Potency [4] | Potency [5]

c1ccc2c(c1)CCNC2
inactive: Potency [1] | Potency [2] | Potency [3] | Potency [4] | Potency [5]

CC(C)[N+](C)(CCC(C(N)=O)(c1ccccc1)c1ccccc1)C(C)C
inactive: Potency [1] | Potency [2] | Potency [3] | Potency [4] | Potency [5]

CCCCCCC(=O)CCCCCC/C=C/C[C@@H](O)[C@H](O)[C@@](N)(CO)C(=O)O
inactive: activation [1] 1.63% [at 15.8 µM] | activity change, negative = cytotoxicity [2] 2.42% [at 15.8 µM] | activity change, negative = cytotoxicity [3] 2.99% [at 19 µM] | activity, negative = inhibition [4] 6.01% [at 19 µM] | Potency [5]

ClC(Cl)(Cl)Cl
inactive: Potency [1] | Potency [2] | Potency [3]

Clc1cc2c(cc1Cl)Oc1cc(Cl)c(Cl)cc1O2
inactive: activation [1] 5.21% [at 0.29 µM] | activity change, negative = cytotoxicity [2] -1.01% [at 0.29 µM] | activity change, negative = cytotoxicity [3] 3.92% [at 0.349 µM] | activity, negative = inhibition [4] -3.48% [at 0.349 µM] | activation [5] -1.63% [at 0.338 µM]
